Results on 54 sequences are retold here after article PMC7819943, “Rice protein-binding microarrays: a tool to detect cis-acting elements near promoter regions in rice”.

The full ranking holds about 68,000 sequences; the median of “fluorescence intensity (a.u.)” is about 9,100, and the highest 2% start at about 16,000. For the sample, the highest values were picked, then their nearest neighbours and some sequences at random.

OsWRKY34, sequence (Q0JBA9 entry or part of it): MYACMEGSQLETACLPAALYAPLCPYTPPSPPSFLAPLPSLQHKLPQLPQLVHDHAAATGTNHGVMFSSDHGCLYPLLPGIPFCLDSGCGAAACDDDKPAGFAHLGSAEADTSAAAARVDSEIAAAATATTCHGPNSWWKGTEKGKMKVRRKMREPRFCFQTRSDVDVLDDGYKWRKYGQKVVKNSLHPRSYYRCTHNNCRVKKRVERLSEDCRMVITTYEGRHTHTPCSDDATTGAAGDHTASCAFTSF

The target of the assay is OsWRKY34 (Oryza sativa, UniProt Q0JBA9 1-250). Briefly: protein-binding microarray (RPBM); PBS, 2% BSA, 51.3 ng/ul salmon testes DNA, 50 uM zinc acetate, 200 nM TF, 25 C, 1 h; high values mean tight binding. The conditions noted are these: protein: recombinant; tags: N-terminal polyhistidine and DsRed monomer fusion (pET32a); label: CyDye5-dUTP incorporated in the synthesized complementary strand; 3' TTTTT single-stranded linker to array surface; dsDNA, one strand shown. A digest of the protocol:
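For the binding signal, per-feature fluorescence intensity was read in arbitrary units on an Axon 4000B scanner. Before scanning, a 2% BSA-blocked custom Agilent array made double-stranded with Cy5-dUTP was washed after 1 h at 25 °C with 200 nM protein and 50 µM zinc acetate. The proteins were Ni–NTA-purified transcription factors with N-terminal polyhistidine and DsRed fusions, expressed in E. coli BL21-CodonPlus.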
For “CACCTTCTTTTTCTCTCTCTCTCTCTCTCTCTTTCTCATCCGGAGTCACCTAGTGCAG”, the binding signal was 10300 fluorescence intensity (a.u.). “TCTCTGTCTCACTCTTCCTCTCTCTCACACGCACGGCGAGCGGAGTCACCTAGTGCAG”: the binding signal is 8380 fluorescence intensity (a.u.). “CTCAGCTTCCGTTATTACCTCTGCGCACAAGTTACCGGGCCGGAGTCACCTAGTGCAG”: the binding signal is 8720 fluorescence intensity (a.u.). Consider “TACTATACCACTTACTACTAAGTATTCTGCGCACAAACAGCGGAGTCACCTAGTGCAG”, for which the binding signal was 10800 fluorescence intensity (a.u.). On to “TCACCCCGCCGCCGCCATCCAGGCGCCGACGACCTCCCATCGGAGTCACCTAGTGCAG”, for which the binding signal is 8840 fluorescence intensity (a.u.). Regarding “GTGGAGGTCGGGGTCGGGGAGGATGAGGAGGAGGGTGTGGCGGAGTCACCTAGTGCAG”, the binding signal is 10100 fluorescence intensity (a.u.). Turning to “GCGCGGCGCGGCGGGACGGGGTGGGGCGAGGGCAGCAGCGCGGAGTCACCTAGTGCAG”, the binding signal is 8520 fluorescence intensity (a.u.). Regarding “CGATGTGATTTAGTGAAAAATTTTAGGGTGGGCTAAACAGCGGAGTCACCTAGTGCAG”, the binding signal is 11500 fluorescence intensity (a.u.). “GTGCGAGCTGCGCCCGTGTGATGTGGGCGGGTGGGTGTTCCGGAGTCACCTAGTGCAG”: the binding signal is 16900 fluorescence intensity (a.u.). Take “ATGTGGGTGTGGCATTGTTGGTGTCGGCTGCGCCGCAGCCCGGAGTCACCTAGTGCAG”: the binding signal is 9630 fluorescence intensity (a.u.). For “CTGTGGTGGTGTGCATACGGGTTGGGGTGGAGGGCTGCTCCGGAGTCACCTAGTGCAG”, the binding signal is 17900 fluorescence intensity (a.u.). Regarding “GTCCTCGTTTTTTTTTTCCTTCTCTTTTTCTTTTCCTTTTCGGAGTCACCTAGTGCAG”, the binding signal was 9450 fluorescence intensity (a.u.).

For “TTCTCTGTTTCTTCTGCCTTCACCACCTGCTCCACATTTTCGGAGTCACCTAGTGCAG”, the binding signal is 10900 fluorescence intensity (a.u.). The value for “ATGCTCCTACTTTCCTTTGCTGTATATATTACTCCATTTGCGGAGTCACCTAGTGCAG” was 8260 fluorescence intensity (a.u.).

As for “GAAAATCTGTGGGAGGGGAGGGGAGGGGACGAGGGGACAGCGGAGTCACCTAGTGCAG”, the binding signal was 19000 fluorescence intensity (a.u.). Take “TGCTAGGGTTTTCGGGAGGCGGGTCTAGGGTTGAGGCAAACGGAGTCACCTAGTGCAG”: the binding signal is 12300 fluorescence intensity (a.u.).

As to “GCGGCGAAGCAGGGAGGAGGGAGGAGGAGGGGCGGCGGTGCGGAGTCACCTAGTGCAG”, the binding signal is 12100 fluorescence intensity (a.u.). For “TTTGACGCCGTTGACTTTTTTAAACATGCTTGATCATTCACGGAGTCACCTAGTGCAG”, the binding signal was 13700 fluorescence intensity (a.u.). As to “TCCCATCACACACACCACCGCTCCGCTCCATGTCGCACCACGGAGTCACCTAGTGCAG”, the binding signal was 8350 fluorescence intensity (a.u.). With “TTGCCTTGCCAGTCAGTGCTCGAGTTCGTCTCGCTCTCCGCGGAGTCACCTAGTGCAG”, the binding signal was 8730 fluorescence intensity (a.u.).

As to “CAATGGAGGGGTGTTTTTTTTTCTATTTTTCTAAATAATTCGGAGTCACCTAGTGCAG”, the binding signal is 14800 fluorescence intensity (a.u.). The value for “GCTGCCTATTCCATACAAATTTCGTAGGTTCATTTCCAACCGGAGTCACCTAGTGCAG” was 10000 fluorescence intensity (a.u.); that for “ATCCATCTTCTTCTTCTTTCTTTCTTTTCTTCCTCTTCTTCGGAGTCACCTAGTGCAG” was 10400 fluorescence intensity (a.u.); that for “AGGGATAGATTGGCTTAGGGGCGGGTGGGTCTAGAGATTTCGGAGTCACCTAGTGCAG” was 27000 fluorescence intensity (a.u.). The same measure for “TATGACGCCGTTGACTTATTGACTAACGTTTGACCATTCGCGGAGTCACCTAGTGCAG”: 21500 fluorescence intensity (a.u.); for “CTACCAACCTGTTCATCATGGCCCGACTCCATTCATGTCACGGAGTCACCTAGTGCAG”: 10300 fluorescence intensity (a.u.).

Take “CGCCGCCTCCGCTCCACTCTCCTCGCCGTCGCCGGTCCTCCGGAGTCACCTAGTGCAG”: the binding signal was 11500 fluorescence intensity (a.u.). Regarding “TGTAGTCCCGCGTCGCACGGCATCCGGCCGGCCTCTCCTACGGAGTCACCTAGTGCAG”, the binding signal is 8760 fluorescence intensity (a.u.). For the sequence “GAGATGGGGAGGGAGGCCGGCCGGGAGAGGGAGAGAGAGGCGGAGTCACCTAGTGCAG”, the binding signal is 8890 fluorescence intensity (a.u.).

For “CCCACACCACCTCGCCCAATTAAACCCTCACCCATTCTTTCGGAGTCACCTAGTGCAG”, the binding signal is 9140 fluorescence intensity (a.u.).

For the sequence “CCATTGTTAGGGTTAAGTCTTATTTCACCACATCGTTTTTCGGAGTCACCTAGTGCAG”, the binding signal was 8740 fluorescence intensity (a.u.). The same measure for “CACACACACCGATCTTTTCATTCATTCTTTTCTTTCTTTTCGGAGTCACCTAGTGCAG”: 18700 fluorescence intensity (a.u.); for “TCCTTTTGCTTTCTTTCTTTTGTGTTTTTCAAATTTCTACCGGAGTCACCTAGTGCAG”: 9810 fluorescence intensity (a.u.); for “ATGATCATAGCCATTTTTCCTCGCTTTAAATATTTGCTACCGGAGTCACCTAGTGCAG”: 8490 fluorescence intensity (a.u.). In the case of “TGCAGGCTTCCACCGCCCGCCTGTCATTGTCGCCCACTGCCGGAGTCACCTAGTGCAG”, the binding signal was 8760 fluorescence intensity (a.u.). “AGCCAGCCCAAAAGCCACGCCGTCCACTCCATCTCCGCCTCGGAGTCACCTAGTGCAG”: the binding signal was 8440 fluorescence intensity (a.u.). “AACCACCCCGCGTTTCCAGTCTCCACCACATCAACTCCCCCGGAGTCACCTAGTGCAG”: the binding signal is 10200 fluorescence intensity (a.u.). For “TTGCATTTGAAGACATGTAGTGTGTAGGGTGGGTTCTATTCGGAGTCACCTAGTGCAG”, the binding signal was 13500 fluorescence intensity (a.u.).

With “CTTCTCTTTGTTTTCTTGTTTGCTTGCTTGGTGTAAAGAACGGAGTCACCTAGTGCAG”, the binding signal is 16100 fluorescence intensity (a.u.).

In the case of “CATGATCGCTGTGCACCTTCTGAATCATCTCTTCAATGGCCGGAGTCACCTAGTGCAG”, the binding signal was 9780 fluorescence intensity (a.u.). On to “TTGGTTGATTTTGATTGCTTTGCTCCTTTTCTGACTTGCTCGGAGTCACCTAGTGCAG”, for which the binding signal was 9410 fluorescence intensity (a.u.). On to “CATTGATTTTTTTTCTGTTTTCATGATCAATTTTTTTTCTCGGAGTCACCTAGTGCAG”, for which the binding signal was 11100 fluorescence intensity (a.u.).

As for “GACAATTTCTTTTTCCGATGGGATTTTAGTTTTTTGTTTTCGGAGTCACCTAGTGCAG”, the binding signal was 9700 fluorescence intensity (a.u.).

Turning to “ACGCACCAAAACACACGATCCTCTCGGATAAATCACAGCCCGGAGTCACCTAGTGCAG”, the binding signal was 27500 fluorescence intensity (a.u.). In the case of “GCGGGGTGCGAGTGGATGGGTGGGCGTAGCGCGTGTCGTGCGGAGTCACCTAGTGCAG”, the binding signal is 10400 fluorescence intensity (a.u.). On to “TTGACCTTTTCTTTGTTGAACGTTGACCGTTCCGTCTTATCGGAGTCACCTAGTGCAG”, for which the binding signal was 14300 fluorescence intensity (a.u.). The value for “CCGTCGTCGTCTTCGTCTTCCTCAGTTTATCTCCATTTCTCGGAGTCACCTAGTGCAG” was 13800 fluorescence intensity (a.u.). The same measure for “GTGTAACTTGTTTTGCTAGGGTTTTTGATTGCTTTTTACTCGGAGTCACCTAGTGCAG”: 12000 fluorescence intensity (a.u.).

As for “TGGGCTTGGTGGAGGTGGCGGGTTTGGAGGCGGAGGTGGCCGGAGTCACCTAGTGCAG”, the binding signal was 14400 fluorescence intensity (a.u.). For “CGGTCTTTGCCAAATTCCCACTCCGCTTGGCTTTCTGGCCCGGAGTCACCTAGTGCAG”, the binding signal was 8250 fluorescence intensity (a.u.).

Regarding “TCCCTCCCGTCTCGTCTCCGCTCATTGCGCCATCTCGCGCCGGAGTCACCTAGTGCAG”, the binding signal is 8660 fluorescence intensity (a.u.). “CCTTCACCTCCTTGCAAGTTCCATTCTTTCATCTCGCTTCCGGAGTCACCTAGTGCAG”: the binding signal was 16500 fluorescence intensity (a.u.).

On to “GGCGGGGTTGGGGCGGCAGGCGGCTGTGAGGTTCTTGATTCGGAGTCACCTAGTGCAG”, for which the binding signal was 16100 fluorescence intensity (a.u.). For the sequence “CCTTTTTTTTTCCGAGTGTGTGGCTCTCAGATGGAGTTAGCGGAGTCACCTAGTGCAG”, the binding signal is 8450 fluorescence intensity (a.u.).
